Compound activity deposited in PubChem BioAssay by several laboratories.
B2AR ag: human beta-2 adrenergic receptor agonism by FAP | P07550 | Am2.2-beta2AR cells, FAP receptor internalization, flow cytometry | response, % (test concentration not listed) | hit rate 0.43% among 340,000 | AID 504454;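 active = response above a set limit, near 3 SD of response in nonfluorescent compounds, cut at about 42% in these data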
A1 inh: inhibitors of the anti-apoptotic protein A1, read as caspase activation; MEF A1-2A-BIM cells, Caspase-Glo 3/7 luminescence, 3 h; percent of clofoctol response, vehicle zero; caspase activation, % (concentration not given with the values); AID 2462; hit rate 0.066% among 330,000;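 active = over half of replicate activation scores above 10%, or exactly half above 10 with the replicate mean above 10; inconclusive = replicate mean below 10 yet half the replicates above 10; inactive = over half of replicates below 10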
Dyrk1A ADPGlo: blocks rat Dyrk1A kinase activity. inhibition, % at 12.5 µM. Q63470. ADP-Glo luminescence, NFATc1 peptide. AID 504441. hit rate 0.43% among 310,000; in the data active = inhibition above about 50%;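 note: plate controls were vehicle with enzyme for no effect and no enzyme for full effect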
dFosB act-1: mouse delta FosB homodimer activation. purified delta FosB, TAMRA-CDK5 oligo fluorescence polarization; percent of positive-control signal above neutral wells. activation, % at 25 µM. hit rate 0.99% among 340,000. AID 493131;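 active = mean activation above about 17%, with every replicate also reaching it, limit read from the data, passing the limit was not always enough; inconclusive = only one of the two conditions met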
Target sequence (P13346 whole entry, looked up): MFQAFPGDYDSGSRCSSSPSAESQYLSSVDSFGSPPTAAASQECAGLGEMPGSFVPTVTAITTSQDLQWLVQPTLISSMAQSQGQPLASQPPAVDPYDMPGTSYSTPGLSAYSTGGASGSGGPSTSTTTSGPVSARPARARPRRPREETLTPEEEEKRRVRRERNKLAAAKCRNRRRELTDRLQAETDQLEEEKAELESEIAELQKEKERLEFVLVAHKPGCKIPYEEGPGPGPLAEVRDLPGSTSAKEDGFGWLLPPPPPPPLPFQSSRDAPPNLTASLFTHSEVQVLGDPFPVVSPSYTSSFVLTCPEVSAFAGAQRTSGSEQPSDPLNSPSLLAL
dFosB act-2: activators of mouse delta FosB homodimer DNA binding | shares compounds with dFosB act-1 | purified delta FosB, TAMRA-CDK5 oligo fluorescence polarization; normalised: neutral wells 0, positive control 100 | activation, % at 24.9 µM | 2,400 tested, under 10 active;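 active = highest replicate activation at or above 34% and every replicate reaching that threshold; inconclusive = meets only one of the two criteria; inactive = meets neither criterion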;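 note: higher polarization means more probe DNA bound by delta FosB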
The depositor's hits bear a star; ? = inconclusive; / = not tested or not shown. Rows were chosen to be rich in hits. Some 1.6% of all compounds tested hit in one or more screens of this group.

SMILES | B2AR ag | A1 inh | Dyrk1A ADPGlo | dFosB act-1 | dFosB act-2
N#Cc1c(N)nc(SCC(=O)NCCc2ccccc2)c(C#N)c1-c1cccs1 | -10 | 0 | 1 | 36* | 0
CCN(CC)CCn1c2c(c(SCC(=O)Nc3cc(C)on3)nc1=O)CCCC2 | 0 | 0 | -5 | -14 | /
O=C(CCN1C(=O)/C(=C/c2ccccc2)SC1=S)Nc1ccccn1 | 1 | 0 | -3 | 0 | /
Cc1cccc(NS(=O)(=O)c2ccc(C(=O)NCC(c3ccco3)N3CCCCC3)cc2)c1C (stereo not drawn) | / | 1 | 5 | -5 | /
Cc1ccc(S(=O)(=O)CCC(=O)OCC(=O)NCC(=O)Nc2c(C)cc(C)cc2C)cc1 | -3 | -1 | 5 | 2 | /
COc1cc(C(=O)OCC(=O)Nc2cccc(S(=O)(=O)N3CCOCC3)c2)ccc1OCC(C)C | -8 | 0 | -5 | 0 | /
CCOc1cc(/C=N/N=C(\N)c2nonc2N)cc(Br)c1OCc1cccc2ccccc12 | 5 | 6.4* | -3 | 41* | 4
COC(=O)c1ccc2c(=O)n(Cc3ccc(C(=O)NCCCN4CCOCC4)cc3)c(=S)[nH]c2c1 | 2 | -1 | -1 | 29* | 5
Cc1ccc(NC(=O)c2cc(-c3cc(Cl)ccc3O)n[nH]2)cc1C | -1 | 2 | -1 | 22* | 4
CCN1CCN(c2ccc(N3CCN(S(=O)(=O)c4ccc(C)c([N+](=O)[O-])c4)CC3)nn2)CC1 | 3 | 0 | 3 | -1 | /
O=C1COc2ccc(C(=O)COC(=O)/C=C/c3cccc(F)c3)cc2N1 | 9 | 0 | -2 | 80* | 4
COc1ccc(N(CC(=O)NC2CCS(=O)(=O)C2)S(=O)(=O)c2ccc(Cl)c(Cl)c2)cc1 (stereo not drawn) | -9 | / | 17 | 43* | 2
O=C(CCSCc1cccc(F)c1)NCCc1ccccc1 | 6 | 0 | 2 | 4 | /
N#Cc1ccc(-c2ccc(OCC(=O)NCC(=O)Nc3ccc(F)c(F)c3F)cc2)cc1 | 15 | -1 | 2 | 42* | 7
Clc1ccc(-c2ccnc(Oc3ccc4ccccc4c3)n2)cc1 | -15 | 2 | 5 | -2 | /
CCOC(=O)c1c(NC(=O)C2c3ccccc3Oc3ccccc32)sc(C(N)=O)c1C | 17 | 1 | 6 | 32* | 2
O=C(O)c1ccc2[nH]c3c(c2c1)CSCC3 | 6 | 0 | -1 | 3 | /
Cc1sc(NC(=O)CSc2nnc(COc3ccc(Cl)cc3)n2C)c(C#N)c1C | -6 | 1 | 3 | 22* | 2
COc1ccc(/C=N/NC(=O)c2ccc(NC(C)=O)cc2)cc1COc1ccc(F)cc1F | -5 | 1 | 0 | 68* | 0
c1ccc(-c2sc3ccccc3c2-c2ccc(OCCN3CCCC3)cc2)cc1 | 68* | 3 | 6 | -1 | /
Cc1nc2nc(-c3ccccc3)cc(=O)n2[nH]1 | -1 | -4 | 5 | 3 | /
CCOC(=O)CC1COCCN1C(=O)c1ccc2oc(Cc3ccccc3)nc2c1 (stereo not drawn) | 0 | 0 | -10 | 3 | /
CCNC(=O)c1c(NC(=O)C2COc3ccccc3O2)sc2c1CCCC2 (stereo not drawn) | 2 | -1 | 3 | 27* | -2
CC(NC(=O)c1ccc(NC(=O)CC2SC(N3CCCC3)=NC2=O)cc1)c1ccc(S(N)(=O)=O)cc1 (stereo not drawn) | -2 | 0 | 0 | -9 | /
COc1ccc(CCNC(=O)Cn2nnc(C(=O)Nc3ccc(Br)cc3)c2N)cc1OC | -14 | 0 | / | 15 | /
SMILES | B2AR ag | A1 inh | Dyrk1A ADPGlo | dFosB act-1 | dFosB act-2
Cc1c(-c2nc(N)nc(Nc3ccccc3)n2)oc2ccccc12 | -6 | -1 | 11 | 52* | -1
C=CCNc1nc(Nc2ccc([N+](=O)[O-])cc2)nc(N2CCCC2)n1 | 12 | 1 | -1 | 62* | /
COc1ccc(C(=O)CC(Nc2ccc([N+](=O)[O-])cc2)c2ccc(OC)cc2)cc1 (stereo not drawn) | 5 | 2 | -1 | -6 | /
O=C1CC(C(=O)Nc2ccc(Br)cc2)S/C(=N\N=C\c2ccco2)N1 (stereo not drawn) | 5 | -1 | -4 | 15 | /
Cc1cnc(C(=O)OCC(=O)c2ccc(Cl)cc2)cn1 | -12 | 1 | 6 | -3 | /
Oc1oc(-c2ccccc2Br)nc1C=Nc1ccc(Br)cn1 | -2 | 0 | -3 | 47* | -2
COc1ccc(NC(=O)NNC(=O)COc2ccc3cc(Br)ccc3c2)cc1OC | 20 | 1 | -7 | 144* | 6
Cc1ccc(NC(=O)c2sc3ncn(CC(=O)N4CCN(c5ccccn5)CC4)c(=O)c3c2C)cc1Cl | 2 | 1 | -2 | 35* | 1
CN(C(=O)COC(=O)COc1ccc2c(c1)CCC2)c1c(N)n(Cc2ccccc2)c(=O)[nH]c1=O | 1 | -1 | -5 | -18 | /
COc1cc(C(=O)N(C)CCOc2ccccc2)ccc1OCC(=O)Nc1cccc(C(F)(F)F)c1 | 1 | 0 | -2 | -16 | /
Cc1ccc(-n2c(SCC(=O)NCc3ccco3)nc3sc(C)c(C)c3c2=O)cc1 | -2 | 0 | 1 | 31* | 2
Cc1ccc(-c2cc(C(=O)N/N=C/c3c(C)nn(C)c3C)c3ccccc3n2)cc1C | 13 | 0 | -5 | 43* | 1
C#CCOCCOCCOCCNc1nc(N2CCN(C(=O)[C@H]([C@@H](C)CC)n3cc([C@@H](N)Cc4ccc(O)cc4)nn3)CC2)nc(N2CCN(C(=O)[C@H](CCCCN)n3cc([C@@H](N)CC(C)C)nn3)CC2)n1 | / | 0 | / | / | /
CC(C)[C@H](NC(=O)C1CCN(S(=O)(=O)c2ccccc2)CC1)C(=O)NCc1ccco1 | -4 | -1 | -3 | -7 | /
CCCCN(C(=O)c1cc(S(=O)(=O)N2CCCCC2)ccc1Cl)c1c(N)n(CCC)c(=O)[nH]c1=O | 7 | / | -5 | -13 | /
OCCCCCN=c1cc(-c2ccccc2)oc2ccc(Cl)cc12 | -2 | 0 | 3 | 21* | 4
Cc1n[nH]c(C)c1CCNC(=O)C1CCC(=O)N(Cc2ccccc2F)C1 (stereo not drawn) | 11 | 0 | -10 | -4 | /
CN(CCc1ccccc1)C(=O)c1ccc(NC(=O)Cc2ccc(NC(=O)C3CCCN(C(=O)C4CCCC4)C3)cc2)cc1 (stereo not drawn) | -13 | / | / | -3 | /
CCOc1cc2[nH]c(=S)n(Cc3ccc(C)o3)c(=O)c2cc1OCC | 1 | 1 | 3 | 34* | 3
O=C(NNC(=S)NCc1ccccc1)c1ccc(Br)cc1 | -3 | -1 | -9 | -6 | /
O=C(c1ccc(Cl)cc1)c1cnc(Nc2ccccc2Cl)s1 | -2 | -2 | -1 | 53* | 6
COC(=O)Nc1ccc(S(=O)(=O)N2CCCc3ccccc32)cc1 | 8 | 1 | 5 | -2 | /
Cc1ccc(C(=O)COC(=O)COc2ccccc2[N+](=O)[O-])s1 | -4 | 0 | -1 | 0 | /
CCOc1ccc(Nc2cc(C)nc3nc(C)nn23)cc1 | 1 | 5.2* | 5 | 3 | /
Cc1ccc(-c2nc(SCC(=O)c3c(N)n(C4CC4)c(=O)[nH]c3=O)n[nH]2)cc1 | 4 | -1 | / | 1 | /
Cc1ccc(NC(=O)Cn2nc(C(=O)Nc3ccc(C)cc3)ccc2=O)cc1 | 0 | -1 | -7 | ? | /
COc1cc(NC(=O)c2cc([N+](=O)[O-])ccc2NC(=O)CNCc2ccccn2)cc(OC)c1 | 21 | 0 | 1 | 35* | -1
